Source: PubChem BioAssay
Hits are enriched below; roughly 12% of the tested compounds scored in any of these assays.
G9a inh: blocks human histone lysine methyltransferase G9a | G9a H3K9 monomethylation, AlphaScreen, 2 h | Potency, µM (top dose mostly 102 µM), for inactives: at the top dose activity, negative = inhibition, actives largely listed as inhibitors | Q96KQ7 | actives 8.8% (n = 350,000); also: % is scaled to controls: 0 for no effect and ±100 for the full control effect; nearly all actives have a fitted effect of over 75% in size
Target sequence (Q96KQ7 913-1193 limits assumed): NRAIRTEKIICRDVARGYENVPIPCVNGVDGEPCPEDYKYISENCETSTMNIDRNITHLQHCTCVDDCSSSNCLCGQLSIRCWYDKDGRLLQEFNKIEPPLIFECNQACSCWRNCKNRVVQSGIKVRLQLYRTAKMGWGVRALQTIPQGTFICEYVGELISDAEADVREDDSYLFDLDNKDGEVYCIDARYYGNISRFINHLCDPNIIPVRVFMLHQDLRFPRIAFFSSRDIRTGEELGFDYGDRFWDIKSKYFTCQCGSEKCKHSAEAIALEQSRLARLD
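G9a (20 nM) preincubated 15 min RT with compounds, then 500 nM biotinylated H3K9 peptide and 20 uM SAM added; 2 h RT reaction. Monomethyl-H3K9 product detected by AlphaScreen with anti-H3K9me1 antibody, streptavidin donor and anti-rabbit IgG acceptor beads.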
HP1b chromo inh: inhibitors of HP1-beta chromodomain binding to methylated histone tails. P83916. AlphaScreen HP1-beta / biotin-H3K9me3 peptide binding. Potency, µM (series often up to 114 µM), inactives show top-dose activity change, negative = inhibition, usual class: inhibitors. actives 0.56% (n = 390,000); also: nearly all actives have a fitted effect of over 70% in size
Target sequence (P83916 whole entry, looked up): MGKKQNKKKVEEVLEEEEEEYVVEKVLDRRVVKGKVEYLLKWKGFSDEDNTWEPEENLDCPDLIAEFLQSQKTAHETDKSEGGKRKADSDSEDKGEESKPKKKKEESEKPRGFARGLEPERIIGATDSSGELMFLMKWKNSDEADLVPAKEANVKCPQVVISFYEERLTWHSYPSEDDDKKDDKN
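AlphaScreen: HP1-beta (50 nM) preformed 30 min with biotin-H3(1-18)K9me3 peptide (50 nM) in PBS pH 7.4, 0.01% Tween-20. Compound added for 30 min at RT, then streptavidin donor/nickel chelate acceptor beads (10 ug/mL) for 30 min.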
Sfp inh: inhibitors of Bacillus subtilis Sfp phosphopantetheinyl transferase; actives 3.5% (n = 310,000); Q9F4F7; AID 1490; Potency, µM, inactives show largest response in the series, negative = inhibition, actives largely listed as inhibitors; Biochemical Sfp PPTase activity, qHTS;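 also: the enzyme is Sfp with the accession as filed and its product quenches rhodamine fluorescence; 0% = enzyme reaction without inhibitor and -100% = no enzyme wells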
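Fluorescence-quenching assay: 15 nM Sfp-PPTase preincubated 15 min at room temperature with compound, then 5 uM rhodamine-CoA and 12.5 uM BHQ-2-labelled YbbR peptide added. Fluorescence (ex 525/em 598 nm) read at start and after 30 min; difference gives rate.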
JMJD2A Tudor inh: blocks the human JMJD2A Tudor domain. O75164. AlphaScreen JMJD2A-Tudor / H3K4me3 peptide binding. Potency, µM (top dose mostly 114 µM), for inactives: at the highest dose activity change, negative = inhibition, usual class: inhibitors. AID 504339. actives 4.4% (n = 390,000); also: % is scaled to controls: 0 for no effect and ±100 for the full control effect; nearly all actives have a fitted effect of over 50% in size
TDP1 block: TDP1 (human) enzyme inhibition; Potency, µM (series often up to 130 µM), inactives show at the highest dose activity change, negative = inhibition, most hits filed as inhibitors; actives 0.28% (n = 350,000); Q9NUW8; recombinant TDP1, AlphaScreen DNA substrate cleavage; AID 485290; also: % is scaled to controls: 0 for no effect and ±100 for the full control effect; nearly all actives have a fitted effect of over 40% in size
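Tdp1 1 nM final; 15 min RT w/ cpd; substrate 15 nM, 5 min; beads 10 ug/ml, 10 min; AlphaScreen read. Neg ctrl: no enzyme.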
BAZ2B block: BAZ2B (human) inhibition; Potency, µM (series often up to 114 µM), for the others: at the top dose activity change, negative = inhibition, usual class: inhibitors; actives 4.4% (n = 360,000); AID 504333; Q9UIF8; AlphaScreen BAZ2B-H3K14Ac peptide displacement; also: % is scaled to controls: 0 for no effect and ±100 for the full control effect; nearly all actives have a fitted effect of over 60% in size
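AlphaScreen luminescence quantifies BAZ2B engagement of H3K14Ac peptide; the protein and biotinylated peptide are both at 50 nM final, buffer PBS pH 7.4 with 0.01% Tween-20, all steps at room temperature.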
Starred values were filed as active, the others as inactive; ? = inconclusive; · = not tested or not shown; ! = not confirmed by another sample; [ ] = dose if it differs, or a comment. Calls follow the shape of the dose curve; as a rule, active = well fitted curve in the direction sought with a large enough effect; inconclusive = small, poorly fitted or top-dose-only effect, or another doubt; inactive = no such curve, though single readings can be large; an effect the other way counts as inactive or inconclusive. Potency is read from the fitted curve at half-maximal effect.

SMILES	G9a inh	HP1b chromo inh	Sfp inh	JMJD2A Tudor inh	TDP1 block	BAZ2B block
COc1ccc2cc(CNCCOCCOCCNCc3ccc4cc(OC)ccc4c3)ccc2c1	·	1.4%	·	-18.8%	·	·
CN(Cc1cccc(F)c1)C(=O)c1ccc(S(=O)(=O)N2CCCCCC2)cc1	·	42.4%	·	-1.4%	0.0%	·
NC(=O)N/N=C/c1c(O)ccc2oc3c(c12)CCCC3	·	26.6%	3.9%	-11.7%	9.0%	-15.3%
COc1ccc(S(=O)(=O)Nc2ccc(N3CCOCC3)cc2)cc1Br	10µM*	-17.0%	3.6%	?	5.1%	?
Oc1ccc(/C=N/n2c(C3CCCCC3)n[nH]c2=S)c(O)c1	1.58µM*	-10.3%	0.178µM*	14.1µM*	·	-33.2%
COc1cc(/C=N/NC(=S)Nc2cccc(S(=O)(=O)N(C)C)c2)cc(OC)c1O	3.5%[59 µM]	23.5%	-1.8%	-16.6%	6.5%	-32.2%
NC(=O)c1c(-c2cccs2)csc1N	-50.0%[12.7 µM]	-12.3%	39.8µM*	?	5.5%	?
O=C(O)c1cccc(S(=O)(=O)Nc2ccc3[nH]c(=O)[nH]c3c2)c1	7.2%[59 µM]	68.2%	6.4%	-19.0%	·	-32.2%
COc1ccc(-n2nc3cc(C)c(NC(=O)Cc4ccc(Cl)cc4)cc3n2)cc1	0.0%[59 µM]	46.0%	·	1.3%	-1.3%[12.3 µM]	-0.9%
CCOc1cccc(/C=C/c2ccc3cccc(O)c3n2)c1OC	17.8%[2.33 µM]	18.2%[57 µM]	79.4µM*	7.4%	·	-8.0%
CN1/C(=C\C(=S)NC(=O)c2ccc([N+](=O)[O-])cc2)C(C)(C)c2ccccc21	44.7µM*	?	?	50.1µM*	1.9%	?
CCN1CCc2c(C#N)c(N3CCCCC3)nc(NCc3ccccc3)c2C1	?	-20.1%	-8.0%	?	7.1%	56.2µM*
Cc1ccc(S(=O)(=O)N2CCCC(C(=O)NCc3ccccc3F)C2)cc1 (stereo unspecified)	15.3%	25.9%	18.6%	-5.4%	·	-0.5%
CCn1c(-c2cc3ccccc3cc2O)n[nH]c1=S	?	10.9%	-1.2%	?	7.9%	-34.1%
Cc1cc(=O)c2c(O)c3c(O)cc(=O)c4c3c3c(cc(O)c1c23)C(C)(C)C=4O	·	·	56.2µM*!	·	8.1%	·
O=C(CS(=O)(=O)c1cccc2nsnc12)Nc1ccccc1	11.2%[59 µM]	21.9%[57 µM]	·	1.3%	7.7%	1.7%
O=C1CCc2cc(S(=O)(=O)Nc3ccccc3-c3ccccc3)ccc2N1	·	·	·	-19.7%	1.6%	·
O=C(O)CCN1C(=O)/C(=C\c2cccc(Oc3ccccc3)c2)SC1=S	50.1µM*	?	-7.6%	?	·	50.1µM*
O=c1c2c([N+](=O)[O-])cc([N+](=O)[O-])cc2sn1Cc1ccccc1	1µM*	?	2.24µM*	4.47µM*	·	3.55µM*
COc1ccc2nc(SCC(=O)c3c(N)n(C4CC4)c(=O)[nH]c3=O)[nH]c2c1	7.08µM*	48.6%	·	-5.7%	2.5%	8.3%
CCc1ccc(C(=O)COC(=O)CNC(=O)c2ccco2)cc1	-43.4%[59 µM]	16.8%	6.8%	-5.1%	0.0%	-3.8%
CN(CC(=O)Nc1ccccc1C(F)(F)F)C(=O)CSc1nnc(N)s1	·	8.6%	·	1.4%	1.4%	·
